Source: PubChem (National Center for Advancing Translational Sciences (NCATS))
WRN helicase inh-1 = inhibitors of human WRN helicase | 0.46% of 360,000 active | Potency, µM (highest dose often 114 µM), inactives show at the top dose activity change, negative = inhibition, most hits filed as inhibitors | WRN helicase unwinding, fluorescent forked duplex, kinetic | AID 651768; also: % is scaled to controls: 0 for no effect and ±100 for the full control effect; nearly all actives have a fitted effect of over 55% in size
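Kinetic fluorescence helicase assay: unwinding of a quenched forked DNA duplex (100 nM final) with 2 mM ATP final raises red fluorescence (525/598 nm). Compounds sat 15 min at room temperature with 20 nM WRN beforehand.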
APEX1 inh = APE1 (human) endonuclease inhibition | recombinant APE1, TAMRA/BHQ-2 abasic DNA cleavage fluorescence | Potency, µM (highest dose often 65.8 µM), for the others: top-dose activity change, negative = inhibition, most hits filed as inhibitors | 0.35% of 350,000 active | P27695;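 also: plate controls were vehicle for no effect and reference inhibitor for full effect; nearly all actives have a fitted effect of over 55% in size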
Target sequence (P27695 whole entry, looked up): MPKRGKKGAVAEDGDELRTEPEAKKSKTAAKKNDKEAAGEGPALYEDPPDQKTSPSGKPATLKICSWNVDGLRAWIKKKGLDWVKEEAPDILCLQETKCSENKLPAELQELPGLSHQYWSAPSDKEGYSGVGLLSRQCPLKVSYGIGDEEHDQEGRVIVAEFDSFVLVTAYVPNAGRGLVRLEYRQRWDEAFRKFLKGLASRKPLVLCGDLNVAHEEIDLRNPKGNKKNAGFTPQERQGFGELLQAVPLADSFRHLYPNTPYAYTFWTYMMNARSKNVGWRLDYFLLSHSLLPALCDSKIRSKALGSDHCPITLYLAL
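Incision of a quenched TAMRA/BHQ-2 THF abasic-site duplex (50 nM) by 0.75 nM APE1, after 15 min compound preincubation, measured as fluorescence increase over three 60 s reads. Values normalized to buffer, DMSO and NSC13755 control wells.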
BLM helicase inh-1 = Bloom syndrome helicase (human) inhibition. AID 2528. 0.2% of 350,000 active. recombinant BLM DNA unwinding, fluorescence dequenching. Potency, µM (doses to about 56.1 µM), for inactives: at the top dose activity change, negative = inhibition, actives largely listed as inhibitors;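 also: plate controls were vehicle for no effect and no enzyme for full effect; nearly all actives have a fitted effect of over 35% in size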
TRb SRC2 PPI = TRbeta-SRC2 interaction inhibition; TRbeta-SRC2 peptide binding, fluorescence polarization; receptor liganded with 1 µM T3; Potency, µM (titrated, usually from 106 µM), inactives show at the top dose activity change, negative = inhibition, actives largely listed as inhibitors; 0.065% of 280,000 active;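 also: plate controls were bound peptide for no effect and peptide without receptor for full effect; nearly all actives have a fitted effect of over 50% in size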
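Each compound concentration gave % activity, normalized to unbound and bound Texas Red SRC2 controls, from polarization read after 5 hr ambient incubation with T3-loaded human TRb LBD.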
TexasRed fluor = alters Texas Red total fluorescence, flagging assay interference | TRb/SRC2 Texas Red total fluorescence interference | Potency, µM (highest dose often 106 µM), for inactives: at the highest dose fluorescence change, negative = quenching | 0.29% of 280,000 active; active = well fitted curve in either direction with a large enough effect; inconclusive = small, poorly fitted or top-dose-only effect; also: % is scaled to controls: 0 for no effect and ±100 for the full control effect
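Human TRb ligand-binding domain at 0.6 uM with 20 nM Texas Red SRC2 peptide in Tris buffer containing 1 uM T3 and 5% DMSO, incubated with compound 5 h at ambient temperature. Total fluorescence (555/632 nm) calculated as parallel + 2 × perpendicular.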
RECQ1 inh-1 = RECQ1 (human) helicase inhibition; RECQ1 DNA unwinding, red fluorescence kinetic read; Potency, µM (series often up to 57.3 µM), for the others: at the top dose activity, negative = inhibition, most hits filed as inhibitors; 0.54% of 240,000 active;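 also: plate controls were vehicle for no effect and no enzyme for full effect; nearly all actives have a fitted effect of over 30% in size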
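RECQ1T1 50 nM; forked duplex (20 bp + 30-nt ss tails) 200 nM, ATP 2 mM final; pH 8.0, 2 mM MgCl2, 2.5 ug/ml poly(dI-dC); 15 min compound preincubation; discontinuous kinetic read over 2 h at RT.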
RECQ1 inh-2 = confirmation of human RECQ1 helicase inhibitors; shares compounds with RECQ1 inh-1; recombinant RECQ1 DNA unwinding, red fluorescence; Potency, µM (top dose mostly 119 µM), inactives show at the top dose activity, negative = inhibition, most hits filed as inhibitors; 15% of 1,100 active; AID 504841; also: % is scaled to controls: 0 for no effect and ±100 for the full control effect; nearly all actives have a fitted effect of over 50% in size
WRN helicase inh-2 = confirmation of human WRN helicase inhibitors. Potency, µM (titrated, usually from 57.1 µM), for inactives: at the highest dose activity, negative = inhibition, usual class: inhibitors. 63% of 610 active. AID 720497. shares compounds with WRN helicase inh-1. WRN helicase DNA unwinding, fluorescence kinetic; also: nearly all actives have a fitted effect of over 65% in size
TO DNA binding = counter-screen for WRN helicase inhibitors: DNA binding. shares compounds with WRN helicase inh-1. thiazole orange DNA binding displacement, fluorescence. Potency, µM (series often up to 57.1 µM), without a hit: at the highest dose activity change, negative = inhibition, hits mostly inhibitors. 10% of 610 active. AID 720499;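 also: drop in dye fluorescence marks compound binding to DNA; % is scaled to controls: 0 for no effect and ±100 for the full control effect; nearly all actives have a fitted effect of over 60% in size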
BLM helicase inh-2 = counter-screen for WRN helicase inhibitors: human BLM helicase inhibition; 60% of 610 active; Recombinant BLM helicase DNA unwinding, red fluorescence; Potency, µM (doses to about 57.1 µM), for the others: at the top dose activity change, negative = inhibition, hits mostly inhibitors; shares compounds with WRN helicase inh-1; also: nearly all actives have a fitted effect of over 60% in size
Starred values were filed as active, the others as inactive; i = inactive; u = inconclusive; x = not tested or not shown; [ ] = dose if it differs, or a comment. Sampled rows, rich in hits. Any-hit rate of the full collection: about 0.91%. Unless noted, calls follow the shape of the dose curve; as a rule, active = well fitted curve in the direction sought with a large enough effect; inconclusive = small, poorly fitted or top-dose-only effect, or another doubt; inactive = no such curve, though single readings can be large; an effect the other way counts as inactive or inconclusive. Potency is read from the fitted curve at half-maximal effect.

SMILES | WRN helicase inh-1 | APEX1 inh | BLM helicase inh-1 | TRb SRC2 PPI | TexasRed fluor | RECQ1 inh-1 | RECQ1 inh-2 | WRN helicase inh-2 | TO DNA binding | BLM helicase inh-2
BrC1CCC(Br)C(Br)CCC(Br)C(Br)CCC1Br (stereo unspecified) | x | x | x | -5.5%[201 µM] | -3.2%[201 µM] | x | x | x | x | x
CCc1sc(C(C2C(=O)CC(C)(C)CC2=O)C2C(=O)CC(C)(C)CC2=O)cc1[N+](=O)[O-] | 31.6µM* | -6.5% | -4.1% | -3.4% | -0.8% | 3.16µM* | -12.3% | 21.5µM* | 19.2µM* | 21.5µM*
C[Si]1(C)O[Si](C)(C)O[Si](C)(C)O[Si](C)(C)O[Si](C)(C)O1 | x | x | x | -3.1%[201 µM] | -2.5%[201 µM] | x | x | x | x | x
O=C(O)c1ccccc1-c1ccc(/C=C/c2cc(C(F)(F)F)[nH]c(=O)n2)o1 | 79.4µM* | 0.5% | -3.2% | -2.0% | 6.1% | u | 79.4µM* | 24.1µM* | i | -16.8%
CCc1nnc(NC(=O)c2cc(-c3ccco3)nc3ccccc23)s1 | 35.5µM* | u | -20.0% | 5.6% | -10.9% | u | u | u | 24.1µM* | 1.92µM*
CCn1c(CSc2n[nH]c(N)n2)nc2cc(C(=O)O)ccc21 | 89.1µM* | u | -9.5% | 28.2µM* | 35.5µM*[fluorescent] | 31.6µM* | 56.2µM* | 24.1µM* | 2.2% | 24.1µM*
CC(=O)C(C(C)=O)C1(O)C(=O)c2ccccc2C1=O | 9.1% | u | u | u | -1.1% | u | -9.0% | x | x | x
CC1=Nc2ccccc2/C1=C\c1nc(-c2ccc(F)cc2)oc1O | u | 9.3% | -18.9% | -22.9% | 15.0% | u | u | 19.2µM* | 105.6% | 19.2µM*
COc1cc(/C=C2\CC/C(=C\c3cc(OC)c(O)c(OC)c3)C2=O)cc(OC)c1O | 11.2µM* | u | u | 10.9%[53 µM] | -18.5%[53 µM] | 14.1µM* | 2.82µM* | 3.41µM* | 6.07µM* | 5.41µM*
Cc1ccccc1OCc1ccc(-c2nc(C#N)c(N3CCC(C(N)=O)CC3)o2)o1 | x | x | -8.2% | 3.8% | -21.2% | x | x | x | x | x
COc1ccc(/C=C2\SC(=O)N(CCCC(=O)Nc3ccc(C(=O)O)cc3)C2=O)cc1 | 2.7% | x | x | x | x | x | x | x | x | x
O=C(Nc1ccc(NC(=O)c2cccs2)cc1)c1ccc(Br)o1 | u | u | -18.1% | -13.2% | 1.0% | u | u | u | -9.2% | 9.61µM*
Cc1c2cnn(CC(=O)Nc3c(F)c(F)cc(F)c3F)c(=O)c2c(C)n1Cc1ccccc1F | u | u | u | 6.6% | -12.3% | 25.1µM* | u | 19.2µM* | 27.0% | 3.83µM*
CCCCCCCCC[n+]1cccc2c3ccccc3ccc21 | 2.3% | 15.7% | 7.2% | -7.9% | -1.4% | 8.0% | x | x | x | x
Cc1oc(C)c2c(=O)ccc3c(c12)OC(N)=C(C#N)C3c1ccccc1 (stereo unspecified) | u | 10.8% | -1.8% | -4.0% | 6.2% | u | -12.0% | x | x | x
O=C(O)CCCCCNS(=O)(=O)c1cccc2nsnc12 | -0.8% | 2.1% | -0.9% | 0.6% | -7.9% | i | x | x | x | x
